{"source": "PubChem BioAssay AID504652", "about": "(National Center for Advancing Translational Sciences (NCATS), 2011)", "note": "The campaign covered roughly 360,000 compounds. About 11,000 (3.1%) were called active. For the sample, actives were picked, then their nearest neighbours and some compounds at random. Unmarked numbers belong to inactive results. Cut-off read from the data, not from the text of the source: active = activity change below about -30%; inactive = the rest. % is set by controls: 0 for no effect and ±100 for the full control effect."}
{"biological_target": "D(1A) dopamine receptor (Homo sapiens) (UniProt P21728)", "sequence (P21728 whole entry, looked up)": "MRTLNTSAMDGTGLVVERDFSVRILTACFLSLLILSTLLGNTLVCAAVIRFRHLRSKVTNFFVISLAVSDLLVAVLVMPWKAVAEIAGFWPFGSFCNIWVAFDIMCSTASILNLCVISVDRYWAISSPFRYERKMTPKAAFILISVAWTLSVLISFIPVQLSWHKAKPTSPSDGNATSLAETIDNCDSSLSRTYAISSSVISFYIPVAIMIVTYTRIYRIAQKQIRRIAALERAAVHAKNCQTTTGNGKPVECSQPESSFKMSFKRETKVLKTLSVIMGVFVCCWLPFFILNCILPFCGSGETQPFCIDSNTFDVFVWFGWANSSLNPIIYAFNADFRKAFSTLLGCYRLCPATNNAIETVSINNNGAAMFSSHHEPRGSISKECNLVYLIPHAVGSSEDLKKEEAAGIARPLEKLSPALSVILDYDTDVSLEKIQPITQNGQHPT", "experiment": "Antagonist of Human D 1 Dopamine Receptor: qHTS", "conditions": "HEK293 TREx D1 cells, calcium flux, dopamine EC80; at 10 µM; stronger effect = lower value", "method_in_brief": "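HEK293 T-REx cells expressing inducible, force-coupled D1 receptor; no-wash Ca dye, 30–90 min RT. Cmpd → 180 s read at 1 Hz → EC80 DA → 180 s read.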"}
{"smiles": "COc1ccc(-c2csc(-c3c(N)c(C(=O)c4ccc(OC)c(OC)c4)n4ccccc34)n2)cc1", "activity change, negative = inhibition": "-1.18%"}
{"smiles": "COc1cccc(-n2c(=O)c3c(C)c(C(=O)N(C)C)sc3n(Cc3cccc(C)c3)c2=O)c1", "activity change, negative = inhibition": "4.64%"}
{"smiles": "CC1=CC(=C(C#N)c2nc3ccccc3s2)C=C(C)N1c1ccc(F)cc1F", "activity change, negative = inhibition": "-3.42%"}
{"smiles": "CC(C)(C)N(Cc1ccccc1)C(=O)c1ccncc1", "activity change, negative = inhibition": "1.43%"}
{"smiles": "Nc1ccc(C(=O)N2CCN(S(=O)(=O)c3ccc(Cl)cc3)CC2)cc1[N+](=O)[O-]", "activity change, negative = inhibition": "-1.4%"}
{"smiles": "O=C(Cc1ccc(-n2c(=O)[nH]c3ccccc3c2=O)cc1)N1CCN(c2cccc(Cl)c2)CC1", "activity change, negative = inhibition": "-8.8%"}
{"smiles": "CCOc1ccccc1C(=O)Nc1ccc2c(c1)N(C)C(=O)c1ccccc1S2", "activity change, negative = inhibition": "-16.7%"}
{"smiles": "C/C=C/c1ccc(OCC(=O)OCC(=O)Nc2c(C)nn(-c3ccccc3)c2C)c(OC)c1", "activity change, negative = inhibition": "-92.1% (active)"}
{"smiles": "COC(=O)CC1=NN(c2ccccc2)C(=O)C1", "activity change, negative = inhibition": "-33.1% (active)"}
{"smiles": "COc1ccc(OC)c(S(=O)(=O)Nc2c(C)nn(C)c2C)c1", "activity change, negative = inhibition": "2.31%"}
{"smiles": "Cc1ccc2c(c1)c1c(c(=O)n(-c3ccccc3)c(=O)n1CC(=O)c1ccc(Cl)cc1)n2C", "activity change, negative = inhibition": "-16%"}
{"smiles": "Cc1ccc(C(=O)Nc2nc(N)n(-c3ccccc3)n2)cc1", "activity change, negative = inhibition": "-1.57%"}
{"smiles": "Cc1ccc(Cn2c(C)c3cnn(CC(=O)NCc4ccccc4)c(=O)c3c2C)cc1", "activity change, negative = inhibition": "-2.69%"}
{"smiles": "Cc1nn(C)c(C)c1NS(=O)(=O)c1ccc(OC(F)(F)F)cc1", "activity change, negative = inhibition": "-90.7% (active)"}
{"smiles": "O=C(c1ccccc1)c1ccc(C(=O)N2CCN(c3ccccc3)CC2)cc1", "activity change, negative = inhibition": "-32.4% (active)"}
{"smiles": "N#Cc1ccc(C(c2nnnn2CCc2ccccc2)N2CCCCCC2)cc1", "note": "(centres undefined)", "activity change, negative = inhibition": "10.7%"}
{"smiles": "COC(=O)c1sccc1NS(=O)(=O)c1ccc(F)cc1F", "activity change, negative = inhibition": "-12%"}
{"smiles": "CCOc1ccccc1CNCc1c(C(=O)O)c(C)n(Cc2ccc(C)cc2)c1C", "activity change, negative = inhibition": "0.5%"}
{"smiles": "COc1cccc(NC(=O)CSc2cc(=O)n(C)c3ccc(Cl)cc23)c1", "activity change, negative = inhibition": "-17.9%"}
{"smiles": "Cc1ccc(CNS(=O)(=O)c2ccc(-c3cc(C(F)(F)F)on3)s2)cc1", "activity change, negative = inhibition": "0.708%"}
{"smiles": "Cc1cc(C(=O)OCC(=O)c2c(N)n(C)c(=O)n(C)c2=O)c(C)o1", "activity change, negative = inhibition": "-60.8% (active)"}
{"smiles": "CCOc1ccccc1CNC(=O)Nc1cn(CC(C)C)c(=O)c2ccccc12", "activity change, negative = inhibition": "-9.18%"}
{"smiles": "CC(Oc1ccc(Cl)cc1Cl)C(=O)/C=C/N(C)C", "note": "(centres undefined)", "activity change, negative = inhibition": "-37.2% (active)"}
{"smiles": "COc1ccc(-n2c(SCC(=O)NCc3cccs3)nnc2-c2ccoc2C)cc1", "activity change, negative = inhibition": "-0.757%"}
